According to PubChem BioAssay (Tox21):
Records with an inconclusive call do not appear. Values without a mark were called inactive. Active and inactive are the calls of the source. Calls come from the whole dose curve.

Assay: cAMP Responsive Elements (CRE) small molecule agonists, cell-based qHTS assay (AID 1963590)
Settings: CRE-bla HEK293T, beta-lactamase FRET ratio, 3 h; series mostly up to 92.4 µM; activation: at the top concentration
Text: U.S. Tox21 Program National Center for Advancing Translational Sciences [NCATS] Division of Preclinical Innovation [DPI] U.S. Environmental Protection Agency [EPA] National Institutes of Environmental Health Sciences [NIEHS] National Toxicology Program [NTP] U.S. Food and Drug Administration [FDA] Tox21 Assay Overview: CREB (cyclic-AMP Responsive Element Binding Protein) is a cellular transcription factor. It binds to certain DNA sequences called cAMP Responsive Elements (CRE) and regulates the transcription of the genes. […] This cell line can be used to find agonists/antagonists of the cyclic AMP signaling pathway. The activation of the report gene under culture conditions can be detected by fluorescence intensity. This cell line has been used to screen the Tox21 10K compound library to identify agonists that induce oxidative stress.
Tox21 Assay Protocol Summary: CRE-bla Hek 293T cells were suspended in assay medium (DMEM containing 10% dialyzed FBS, 0.1 mM NEAA, 1 mM sodium pyruvate and 25 mM HEPES) and dispensed at 2,000 cells/5 uL /well into 1536-well black wall/clear bottom plates using a Multidrop Combi (ThermoFisher Scientific, Waltham, MA) dispenser. After the assay plates were incubated at 37 C/5% CO2 for 18 hrs, 23 nL of compounds dissolved in DMSO, positive controls or DMSO only was transferred to the assay plate by a pintool workstation (Kalypsys, San Diego, CA). After the plates were incubated at 37 C/5% CO2 for 3 hrs, 1 uL of LiveBLAzer B/G FRET substrate (Invitrogen, Carlsbad, CA) was added to each well using Bioraptr Flying Reagent Dispenser (FRD, Aurora Discovery, San Diego, CA). The plates were incubated at room temperature for 2 h.
% is set by controls: 0 for no effect and ±100 for the full control effect.

| Structure (SMILES) | activation | Potency |
| --- | --- | --- |
| CCOC(C)(C)C | -0.465% |  |
| C(/C=C/C=C/Nc1ccccc1)=Nc1ccccc1 | -1.59% |  |
| CCc1ccc(C=O)cc1 | 0.0604% |  |
| C[N+](C)(C)CC[N+]1(C)Cc2c(Cl)c(Cl)c(Cl)c(Cl)c2C1 | 0.594% [at 42.5 µM] |  |
| O=C1c2ccccc2C(=O)C1c1ccc2cc(S(=O)(=O)O)cc(S(=O)(=O)O)c2n1 | -6.73% |  |
| CO[Si](CCCNCCC[Si](OC)(OC)OC)(OC)OC | -0.246% |  |
| CCCCCCCCCCCCCCCC(=O)OC | -0.453% [at 19 µM] |  |
| CCN(CC)CC(=O)OCC(=O)[C@@]1(O)CC[C@H]2[C@@H]3CCC4=CC(=O)CC[C@]4(C)[C@H]3[C@@H](O)C[C@@]21C | 3.74% [at 42.5 µM] |  |
| CCCCCCCCCCCCOCCO |  | inactive |
| CCOCCOCCOCC | 0.383% |  |
| C=CC(C)(CCC=C(C)C)OC=O (stereo not given) | 1.14% |  |
| CC(=O)c1sc(C)nc1C | -1.46% |  |
| CC(=O)/C=C/C1C(C)=CCCC1(C)C (stereo not given) | 0.324% |  |
| O[C@@H]([C@H](O)[C@H](O)CBr)[C@H](O)CBr | -0.5% |  |
| OC[C@H]1O[C@@](CO)(O[C@H]2O[C@H](CO)[C@@H](O)[C@H](O)[C@H]2O)[C@@H](O)[C@@H]1O |  | inactive |
| COc1ccc(OC)c(C(O)CNC(=O)CN)c1 (stereo not given) |  | inactive |
| Cc1cc(O)cc(C)c1Cl |  | inactive |
| OCC(O)CN1CCN(c2ccccc2)CC1 (stereo not given) | -0.538% [at 42.5 µM] |  |
| CCCCCCCCCCCC[N+](C)(C)CCCS(=O)(=O)[O-] | 3.62% |  |
| Cc1ccc(S(N)(=O)=O)cc1 |  | inactive |

| Structure (SMILES) | activation | Potency |
| --- | --- | --- |
| CCc1ccccc1O |  | inactive |
| CCCCOCCOCCOCCO |  | inactive |
| O=c1[nH]c(=O)c2ccccc2o1 | 0.307% [at 42.5 µM] |  |
| CC1=CC[C@@]23C[C@@H]1C(C)(C)[C@@H]2CC[C@H]3C | -1.64% |  |
| CCOC(=O)c1cc(=O)c2c(OCC(COc3cccc4oc(C(=O)OCC)cc(=O)c34)OC(=O)[C@@H](N)CCCCN)cccc2o1 | 0.486% [at 42.5 µM] |  |
| O=C(O)CONC(=O)c1ccccc1 | 0.327% |  |
| C/C=C/c1ccc(OC)c(OC)c1 | 1.17% |  |
| CC(C)[C@@H]1CC[C@@H](C)CC1=O |  | inactive |
| C/C(Cl)=C/CCl | -0.729% |  |
| C=CC(=O)OCCCCCC | 0.0264% |  |
| CCCCCCCCCCCCOCC1CO1 (stereo not given) |  | inactive |
| CCCCCCN | 0.177% |  |
| CS(C)(=O)=O | -0.563% |  |
| CC1(C)Oc2ccc(C#N)cc2[C@@H](N2CCCC2=O)[C@@H]1O | 0.359% [at 42.5 µM] |  |
| N#CCc1cccc(C(F)(F)F)c1 | 1.12% |  |
| CC(C)=CCCC(C)O (stereo not given) | -0.0367% |  |
| NC(=Nc1ccccc1)Nc1ccccc1 | 3.16% [at 42.5 µM] |  |
| CCCC(C)CO (stereo not given) | -0.737% |  |
| CC(C=O)c1ccccc1 (stereo not given) | -0.141% |  |
| C/C(=C1\CCOC(=O)S1)N(C=O)Cc1cnc(C)nc1N | -0.296% [at 42.5 µM] |  |
